Data on five molecules can be found in PubChem BioAssay (NCATS).

Unmarked numbers belong to inactive results. Inconclusive results are not listed. Active and inactive are the calls of the source. Unless noted, calls come from the whole dose curve; as a rule, active = well fitted curve in the direction sought with a large enough effect; inconclusive = small, poorly fitted or top-dose-only effect, or another doubt; inactive = no such curve, though single readings can be large; an effect the other way counts as inactive or inconclusive.

Experiment [1] is described as follows: Viability counterscreen for agonist of constitutive androstane receptor (CAR) against the NCATS DSHEA and TCM libraries (AID 1794838). Note: 0% is about no effect. The following applies: HepG2 cell viability counterscreen, CAR agonist assay, co-treated with 0.75 µM CAR antagonist; series mostly up to 40 µM. In outline: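 Cell health was measured as CellTiter-Fluor signal in HepG2-CYP2B6-hCAR cells treated for 24 h with substances alongside the hCAR antagonist PK11195 (0.75 uM final).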

Experiment [2] in a line: HepG2 viability counterscreen (readout 2: ATP content) against the NCATS DSHEA and TCM libraries (AID 1794840). Note: 0% is about no effect. Conditions: ATP content luminescence; series mostly up to 27.3 µM. In short, it runs like this:
(§1)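 Same wells read twice: first fluorescence from cleaved GF-AFC substrate (25 uM final, 30 min, 37C) for live-cell protease, then CellTiter-Glo luminescence after 30 min at room temperature for ATP. HepG2 cells were exposed ~24 h to substances.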

Experiment [3] can be described thus: HepG2 viability counterscreen (readout 1: protease activity) against the NCATS DSHEA and TCM libraries (AID 1794841).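 Note: cells exposed to compounds for about 24 h before the protease read; 0% is about no effect.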 The following applies: qHTS concentration series; series mostly up to 27.3 µM. In short, it runs like this: as §1
(In general: Counterscreens check selectivity or assay interference.)

Experiment [4] deals with Cytochrome P450 3A4 (Homo sapiens) (UniProt P08684). Kind of experiment: qHTS for inhibitors of CYP3A4 against the NCATS DSHEA and TCM libraries (AID 1919971). Note: potency is the fitted concentration of half-maximal effect. The following applies: recombinant CYP3A4 enzyme activity, luminescence qHTS. In short, it runs like this:
(§2)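 Concentration-response screening with isoform-matched pro-luciferin substrates. The CYP reaction was initiated by NADPH regenerating solution and ran 30-45 min in darkness at room temperature.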
(In general: qHTS replaces the single test concentration by a dilution series.)

Experiment [5] deals with Cytochrome P450 2D6 (Homo sapiens) (UniProt P10635). Kind of experiment: qHTS for inhibitors of CYP2D6 against the NCATS DSHEA and TCM libraries (AID 1919972). Note: potency is the fitted concentration of half-maximal effect. Conditions: CYP2D6 enzymatic inhibition, luminescence qHTS; series mostly up to 34.1 µM. In outline: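 CYP2D6 enzyme with pro-luciferin substrate in manufacturer buffer (typically 100 mM KPO4), preincubated 15 min RT with substances (most at 19.5 nM upward); NADPH regeneration system (1x) started 30–45 min RT reaction; P450-Glo luminescence read after 30 min; quinidine as intraplate control.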

Experiment [6] addresses Cytochrome P450 2C9 (Homo sapiens) (UniProt P11712). Kind of experiment: qHTS for inhibitors of CYP2C9 against the NCATS DSHEA and TCM libraries (AID 1919973). Note: potency is the fitted concentration of half-maximal effect. The following applies: recombinant CYP2C9 enzyme activity, luminescence; series mostly up to 34.1 µM. In short, it runs like this: as §2
The target in experiment [7] is Cytochrome P450 2C19 (Homo sapiens) (UniProt P33261). Kind of experiment: qHTS for inhibitors of CYP2C19 against the NCATS DSHEA and TCM libraries (AID 1919974).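 Note: luminescence from luciferin released by CYP2C19 oxidation of a pro-luciferin substrate; potency is the fitted concentration of half-maximal effect.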 Conditions: CYP2C19 enzyme inhibition, luminescence qHTS. In outline:
as §2

Experiment [8] can be described thus: KB-3-1 P-gp reporter qHTS against the NCATS DSHEA and TCM libraries (AID 1919975). Note: 0% is about no effect. Conditions: KB-3-1 parental cells, CellTiter-Glo luminescence viability, 72 h; series mostly up to 26.1 µM. In short, it runs like this:
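KB-3-1 parental line, 1536-well qHTS: cells seeded, ~4 h attachment, pintool compound addition, ~72 h at 37C, then CellTiter-Glo, 30 min RT, luminescence. Concentration-response format.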

Experiment [9] has as its target Cytochrome P450 1A2 (Homo sapiens) (UniProt P05177). Nature of the experiment: qHTS for inhibitors of CYPIA2 against the NCATS DSHEA and TCM libraries (AID 1919976). Note: potency is the fitted concentration of half-maximal effect. The following applies: recombinant CYP1A2 enzyme activity, luminescence. In outline:
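Enzyme and pro-luciferin substrate, or substrate alone as no-enzyme background, are pre-incubated with test samples for 15 min at room temperature. NADPH regeneration system (1x final) initiates a 30-45 min dark reaction; luciferase detection reagent follows before luminescence reading.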

A short description of experiment [10]: qHTS Counterscreen for compound interference against the NCATS DSHEA and TCM libraries (AID 1919978).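 Note: compounds preincubated with 1 µM D-luciferin or buffer before detection reagent; % of control where 0% means no effect.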 Conditions: firefly luciferase detection reagent interference, luminescence. In outline:
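Compounds, titrated from 19.5 nM to 39.8 uM final, were pinned onto 1 uM D-luciferin or plain 100 mM potassium phosphate. After 15 min at room temperature, luciferin detection reagent was added for 30 min before the luminescence read.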

Experiment [11] is described as follows: Dual reporter qHTS for agonist of Pregnane X Receptor (hPXR) against the NCATS DSHEA and TCM libraries: Fluorescence readout (AID 1920058). Note: 0% is about no effect. Conditions: PXR dual reporter cells; series mostly up to 40 µM. In short, it runs like this:
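Cells were plated at 2000 per well and allowed to attach for 5 h. Test substances were pinned in and incubated roughly 24 h. CellTiter-Fluor was then added and fluorescence measured after 1 h.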

For experiment [12], the target named is Nuclear receptor subfamily 1 group I member 2 (Homo sapiens) (UniProt O75469). Nature of the experiment: Dual reporter qHTS for agonist of Pregnane X Receptor (hPXR) against the NCATS DSHEA and TCM libraries: Luminescence readout (AID 1920059). Note: 0% is about no effect. The following applies: hPXR dual reporter cells, luciferase luminescence agonist; series mostly up to 40 µM. In outline: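 hPXR-Luc HepG2 cells, 2000/well in 5% charcoal-stripped FBS medium, attached 5 h, then exposed 24 h at 37C to compounds. Viability by CellTiter-Fluor, then luciferase luminescence with ONE-Glo.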

Experiment [13] can be described thus: Dual reporter qHTS for antagonist of Pregnane X Receptor (hPXR) against the NCATS DSHEA and TCM libraries: Fluorescence Readout (AID 1920061). Note: 0% is about no effect. Conditions: PXR dual reporter cells, antagonist mode; series mostly up to 40 µM. In short, it runs like this:
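HepG2 hPXR-Luc, 2000 cells/well, charcoal-stripped FBS medium; 5 h attach; RIF 2 uM final; 24 h 37C/5% CO2; CellTiter-Fluor 1 h, fluor 405/540; ONE-Glo 30 min RT, lum.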

For experiment [14], the target named is Cytochrome P450 2D6 (Homo sapiens) (UniProt P10635). Kind of experiment: Cytochrome P450 family 2 subfamily D member 6 (CYP2D6) small molecule antagonists: luciferase biochemical (cell-free) qHTS assay (AID 1645840; active = well fitted curve in the direction sought with a large enough effect in the repeat runs; an effect the other way counts as inactive or inconclusive; note: % is set by controls: 0 for no effect and ±100 for the full control effect; nearly all actives have a fitted effect of over 55% in size). The following applies: P450-Glo CYP2D6 enzyme, luciferin luminescence, 1 h; series mostly up to 57.4 µM. In outline:
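P450-Glo CYP2D6 system: proluciferin substrate converted by enzyme to luciferin, read by luminescence proportional to activity. Enzyme-substrate mix with compound 10 min at room temperature, then NADPH regeneration 1 h before detection reagent.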

Experiment [15] has as its target DNA dC->dU-editing enzyme APOBEC-3G (Homo sapiens) (UniProt Q9HC16). Kind of experiment: qHTS for inhibitors of Vif-A3G interactions: Validation (AID 588379). Note: 0% is about no effect. The following applies: Vif-A3G protein interaction assay; series mostly up to 46.1 µM. In outline:
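Yellow fluorescence (Ex 488, Em 500-530) of Vif-coexpressing HeLa A3G-eYFP cells, scanned by Acumen cytometer, reports blocked A3G degradation. Cells plated at 700/well overnight at 37 deg C before compound addition, then a further overnight compound incubation at 37 deg C.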

Experiment [16] addresses Cytochrome P450 3A4 (Homo sapiens) (UniProt P08684). Nature of the experiment: qHTS Assay for Inhibitors and Substrates of Cytochrome P450 3A4 (AID 884). Note: potency is the fitted concentration of half-maximal effect; nearly all actives have a fitted effect of over 50% in size. The following applies: recombinant CYP3A4, Luciferin-PPXE luminescence; series mostly up to 57.1 µM. In outline: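 Luminescent readout of luciferin produced by CYP3A4 (20 nM) dealkylation of Luciferin-PPXE, 25 uM (its KM). NADPH-driven reaction ran 60 min at RT after 10 min compound preincubation; data scaled to 57 uM ketoconazole as 100% inhibition.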

Experiment [17] can be described thus: Primary qHTS for inhibitors of nuclear receptor binding SET domain protein 2 (NSD2) in an RCH-ACV wild type WT cells (2C) (AID 1645877). Note: potency is the fitted concentration of half-maximal effect; nearly all actives have a fitted effect of over 70% in size. Conditions: RCH-ACV (leukaemia line) NSD2 WT (2C) viability, CellTiter-Glo, 72 h; series mostly up to 44.9 µM.

Chain of Cytochrome P450 3A4 (Homo sapiens) (P08684 whole entry, looked up, canonical isoform): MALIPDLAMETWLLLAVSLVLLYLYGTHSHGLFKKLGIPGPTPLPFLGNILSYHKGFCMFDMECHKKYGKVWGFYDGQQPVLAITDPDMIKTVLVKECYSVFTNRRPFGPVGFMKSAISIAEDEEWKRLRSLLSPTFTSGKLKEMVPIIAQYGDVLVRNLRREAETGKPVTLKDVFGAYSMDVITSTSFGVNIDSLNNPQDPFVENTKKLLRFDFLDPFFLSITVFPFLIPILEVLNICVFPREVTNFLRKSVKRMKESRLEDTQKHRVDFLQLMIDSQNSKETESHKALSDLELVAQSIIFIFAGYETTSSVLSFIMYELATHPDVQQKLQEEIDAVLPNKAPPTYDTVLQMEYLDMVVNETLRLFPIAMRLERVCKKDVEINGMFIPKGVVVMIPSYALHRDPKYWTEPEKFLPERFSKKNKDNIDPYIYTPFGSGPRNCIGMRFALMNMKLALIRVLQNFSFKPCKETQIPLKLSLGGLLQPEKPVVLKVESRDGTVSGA
Chain of Cytochrome P450 2D6 (Homo sapiens) (P10635 whole entry, looked up): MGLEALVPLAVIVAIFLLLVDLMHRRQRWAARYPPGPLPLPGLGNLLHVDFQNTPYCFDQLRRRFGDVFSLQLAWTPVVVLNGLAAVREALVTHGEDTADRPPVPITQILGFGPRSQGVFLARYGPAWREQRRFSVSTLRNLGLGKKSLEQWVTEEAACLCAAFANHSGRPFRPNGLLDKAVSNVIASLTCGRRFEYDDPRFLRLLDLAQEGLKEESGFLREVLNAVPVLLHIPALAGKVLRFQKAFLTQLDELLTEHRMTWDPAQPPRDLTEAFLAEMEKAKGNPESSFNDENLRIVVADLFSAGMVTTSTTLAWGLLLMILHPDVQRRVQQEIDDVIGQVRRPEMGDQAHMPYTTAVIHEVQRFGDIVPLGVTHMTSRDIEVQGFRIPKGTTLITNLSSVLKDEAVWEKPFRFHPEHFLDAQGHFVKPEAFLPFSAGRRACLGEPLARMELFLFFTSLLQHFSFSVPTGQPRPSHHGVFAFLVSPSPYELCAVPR
Chain of DNA dC->dU-editing enzyme APOBEC-3G (Homo sapiens) (Q9HC16 whole entry, looked up): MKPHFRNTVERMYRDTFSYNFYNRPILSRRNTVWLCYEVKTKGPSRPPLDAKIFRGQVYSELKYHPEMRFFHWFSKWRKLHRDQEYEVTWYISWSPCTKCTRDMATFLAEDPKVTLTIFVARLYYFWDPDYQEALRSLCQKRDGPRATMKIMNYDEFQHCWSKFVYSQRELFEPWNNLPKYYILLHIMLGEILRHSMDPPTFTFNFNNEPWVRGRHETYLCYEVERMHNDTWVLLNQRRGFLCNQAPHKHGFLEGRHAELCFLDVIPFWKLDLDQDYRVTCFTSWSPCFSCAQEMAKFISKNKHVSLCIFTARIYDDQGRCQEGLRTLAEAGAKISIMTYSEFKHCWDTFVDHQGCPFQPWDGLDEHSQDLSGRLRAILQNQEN
Chain of Cytochrome P450 2C19 (Homo sapiens) (P33261 whole entry, looked up): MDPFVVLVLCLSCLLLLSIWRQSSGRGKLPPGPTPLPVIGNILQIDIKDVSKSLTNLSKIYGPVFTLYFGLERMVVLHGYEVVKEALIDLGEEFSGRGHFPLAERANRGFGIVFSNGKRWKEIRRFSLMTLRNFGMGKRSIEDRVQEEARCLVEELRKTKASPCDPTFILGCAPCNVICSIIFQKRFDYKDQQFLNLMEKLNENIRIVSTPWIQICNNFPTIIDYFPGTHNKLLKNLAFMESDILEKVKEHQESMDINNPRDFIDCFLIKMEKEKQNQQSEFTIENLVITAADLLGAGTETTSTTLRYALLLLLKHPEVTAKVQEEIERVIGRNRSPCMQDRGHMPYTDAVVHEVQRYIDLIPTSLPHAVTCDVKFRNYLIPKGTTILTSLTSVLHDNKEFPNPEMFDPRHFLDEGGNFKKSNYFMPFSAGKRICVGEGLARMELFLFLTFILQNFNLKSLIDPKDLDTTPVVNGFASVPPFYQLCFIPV
Chain of Nuclear receptor subfamily 1 group I member 2 (Homo sapiens) (O75469 whole entry, looked up): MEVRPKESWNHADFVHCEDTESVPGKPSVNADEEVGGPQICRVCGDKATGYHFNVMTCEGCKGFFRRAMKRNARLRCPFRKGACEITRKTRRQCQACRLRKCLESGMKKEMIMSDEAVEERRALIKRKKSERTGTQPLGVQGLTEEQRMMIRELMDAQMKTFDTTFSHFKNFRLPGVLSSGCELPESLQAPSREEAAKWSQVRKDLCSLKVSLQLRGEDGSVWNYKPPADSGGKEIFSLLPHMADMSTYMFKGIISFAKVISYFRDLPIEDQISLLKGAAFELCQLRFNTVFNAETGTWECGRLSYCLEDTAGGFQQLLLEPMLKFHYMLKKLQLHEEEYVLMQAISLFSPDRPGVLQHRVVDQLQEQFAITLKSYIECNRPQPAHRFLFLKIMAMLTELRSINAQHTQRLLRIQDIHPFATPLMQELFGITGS
Chain of Cytochrome P450 1A2 (Homo sapiens) (P05177 whole entry, looked up): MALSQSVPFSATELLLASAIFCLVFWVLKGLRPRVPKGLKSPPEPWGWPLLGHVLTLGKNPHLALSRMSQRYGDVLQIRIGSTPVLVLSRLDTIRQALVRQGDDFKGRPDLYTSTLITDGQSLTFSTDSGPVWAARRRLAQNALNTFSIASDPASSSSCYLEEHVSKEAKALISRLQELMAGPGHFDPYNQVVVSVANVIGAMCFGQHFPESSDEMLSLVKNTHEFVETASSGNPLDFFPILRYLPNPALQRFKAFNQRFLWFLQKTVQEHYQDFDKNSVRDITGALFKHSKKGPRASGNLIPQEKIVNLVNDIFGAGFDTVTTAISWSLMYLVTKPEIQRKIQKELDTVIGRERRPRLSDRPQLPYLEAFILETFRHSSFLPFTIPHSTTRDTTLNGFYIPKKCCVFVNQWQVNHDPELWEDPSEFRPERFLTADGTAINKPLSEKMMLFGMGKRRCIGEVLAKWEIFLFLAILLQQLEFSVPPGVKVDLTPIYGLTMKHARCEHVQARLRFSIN
Chain of Cytochrome P450 2C9 (Homo sapiens) (P11712 whole entry, looked up): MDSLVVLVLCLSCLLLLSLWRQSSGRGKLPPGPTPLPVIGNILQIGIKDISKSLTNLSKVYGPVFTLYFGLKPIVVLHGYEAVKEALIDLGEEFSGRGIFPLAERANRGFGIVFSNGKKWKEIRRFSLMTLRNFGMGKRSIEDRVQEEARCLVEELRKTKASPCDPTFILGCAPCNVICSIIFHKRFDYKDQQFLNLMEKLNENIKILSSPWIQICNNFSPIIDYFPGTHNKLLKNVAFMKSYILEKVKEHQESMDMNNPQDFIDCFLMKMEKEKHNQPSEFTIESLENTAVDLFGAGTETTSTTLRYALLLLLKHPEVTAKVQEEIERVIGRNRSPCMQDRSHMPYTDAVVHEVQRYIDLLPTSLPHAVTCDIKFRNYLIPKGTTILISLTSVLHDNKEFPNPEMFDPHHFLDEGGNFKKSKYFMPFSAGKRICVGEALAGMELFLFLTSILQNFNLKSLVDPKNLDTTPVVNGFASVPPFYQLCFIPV

Take `O=C(OC[C@H]1O[C@@H](OC(=O)c2cc(O)c(O)c(O)c2)[C@H](OC(=O)c2cc(O)c(O)c(O)c2)[C@@H](OC(=O)c2cc(O)c(O)c(O)c2)[C@@H]1OC(=O)c1cc(O)c(O)c(O)c1)c1cc(O)c(O)c(O)c1`: the result in experiment [1], in experiment [2], in [3], in experiment [8], in [11] and in [12] was inactive. The molecule was classed as inactive in experiment [13]. In addition, the Potency is 7.08 µM (active) in experiment [4]; 14.1 µM (active) in [5]; 6.31 µM (active) in experiment [6]; 3.98 µM (active) in [7]; 3.55 µM (active) in experiment [9]. Also, the max response in experiment [10] was 0.413%.

As to `COc1cc(C(=O)O)ccc1NC(=O)[C@@H]1N[C@@H](CC(C)(C)C)[C@](C#N)(c2ccc(Cl)cc2F)[C@H]1c1cccc(Cl)c1F`, in [14], the Potency entry was “inactive”.

For the molecule `O=C1CC(c2ccc(O)cc2)Oc2cc(O)cc(O)c21` (configuration not stated), the molecule was classed as inactive in [15].

Consider `O=C1CC(c2ccc(O)cc2)Oc2ccccc21` (configuration not stated), for which, in experiment [16], the Potency is 25.1 µM (active).

For `O=C(/C=C/C#Cc1cccc(NS(=O)(=O)c2ccccc2)c1)NO`, the Potency in experiment [17] was 0.574 µM (active).
